High-throughput results (PubChem BioAssay)
Shown are actives, neighbours in structure and some others; about 2.5% of the full set was active somewhere.
rCAG RNA binder: binds r(CAG) RNA repeats. r(CAG) RNA repeat, TO-PRO-1 dye displacement fluorescence. inhibition, % at 3 µM. 370,000 tested, 1.3% active. AID 651821;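 active = inhibition above the plate cutoff, the mean of all test compounds on that plate plus 3 SD, cut at about 35% in these data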;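 also: higher means more dye released from RNA so lower well fluorescence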
ABCB6 inh 2: blocks the human ABCB6 transporter. K562-ABCB6 porphyrin accumulation, flow cytometry, 1 h; active compounds read low. AID 602162. fluorescence ratio to DMSO, % at 10 µM. Q9NP58. 360,000 tested, 0.19% active;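 active = fluorescence ratio to DMSO below 75%, the collection mean minus 3 SD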;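 also: signal is porphyrin accumulated inside mitochondria; lower ratio means ABCB6 inhibition with less porphyrin fluorescence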
Target sequence (Q9NP58 whole entry, looked up): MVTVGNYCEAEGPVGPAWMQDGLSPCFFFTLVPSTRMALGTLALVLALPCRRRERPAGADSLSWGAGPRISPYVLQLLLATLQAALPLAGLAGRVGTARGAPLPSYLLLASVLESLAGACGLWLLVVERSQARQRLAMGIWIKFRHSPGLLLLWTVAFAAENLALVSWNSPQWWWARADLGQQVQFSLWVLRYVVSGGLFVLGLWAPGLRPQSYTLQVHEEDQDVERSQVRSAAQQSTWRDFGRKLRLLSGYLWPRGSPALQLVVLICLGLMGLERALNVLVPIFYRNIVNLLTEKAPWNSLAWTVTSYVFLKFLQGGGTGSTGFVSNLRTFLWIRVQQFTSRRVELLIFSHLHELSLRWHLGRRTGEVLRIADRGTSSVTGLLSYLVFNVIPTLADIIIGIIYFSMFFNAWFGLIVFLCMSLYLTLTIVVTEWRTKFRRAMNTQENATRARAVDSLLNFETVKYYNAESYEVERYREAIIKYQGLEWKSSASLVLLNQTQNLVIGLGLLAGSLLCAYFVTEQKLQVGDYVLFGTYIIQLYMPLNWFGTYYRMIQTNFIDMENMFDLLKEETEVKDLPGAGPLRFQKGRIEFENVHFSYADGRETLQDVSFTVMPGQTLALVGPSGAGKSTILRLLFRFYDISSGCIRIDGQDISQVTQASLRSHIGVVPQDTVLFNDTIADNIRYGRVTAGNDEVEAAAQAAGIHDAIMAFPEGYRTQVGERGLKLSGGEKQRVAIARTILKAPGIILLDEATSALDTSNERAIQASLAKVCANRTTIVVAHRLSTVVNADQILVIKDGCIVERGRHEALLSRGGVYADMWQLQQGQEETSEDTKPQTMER
PG9 Ab binder: PG9 antibody binding by small molecule | TR-FRET gp120-PG9 antibody binding | inhibition, % at 6.7 µM | 360,000 tested, 0.43% active; in the data active = inhibition above about 8.5%
Granule exo inh: lytic granule exocytosis inhibition; TALL-104 LAMP-1 surface exposure, flow cytometry; cells stimulated with thapsigargin and PMA; inhibition, % at 10 µM; 360,000 tested, 0.66% active; AID 651702;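 active = inhibition above about 55%, limit read from the data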
Exocytosis CP01: lytic granule exocytosis inhibition | shares compounds with Granule exo inh | TALL-104 cells, LAMP-1 externalization, flow cytometry; stimulated with PMA plus thapsigargin | inhibition, % at 10 µM | 1,500 tested, 11% active; in the data active = inhibition above about 60%
Large screens that a line does not name were inactive (follow-up assays come after a bar, where shown); ! = repeats disagree.

O=C(OCc1ccccc1)N(CCCCN(CCCNCc1ccccc1)C(=O)OCc1ccccc1)CCCNCc1ccccc1	Granule exo inh 85.1 | Exocytosis CP01 98.9
COc1cc(C(=O)N/C(=C\c2cn(S(=O)(=O)N(C)C)c3ccccc23)C(=O)N2CCCC2)cc(OC)c1OC	none
c1ccc2c(N3CCCC3)nc(-c3ccncc3)nc2c1	Granule exo inh 60.5 | Exocytosis CP01 inactive
Cc1ccc(-c2csc(NC(=O)c3cc([N+](=O)[O-])ccc3N3CCOCC3)n2)cc1	none
Cc1nn(-c2ccccc2)c(Cl)c1/C=C1\SC(=S)N(CCCCCC(=O)O)C1=O	none
COc1cccc(NS(=O)(=O)c2ccc(C)c(C(=O)N3CCCCC3)c2)c1	none
CC1(C(=O)OCC(=O)Nc2nc(-c3ccc(F)c(F)c3)cs2)CC1(Cl)Cl (stereo unspecified)	Granule exo inh 92 | Exocytosis CP01 101
CCN(CC(=O)Nc1ccccc1OC)C(=O)CCc1ccccc1	none
N#Cc1ccc(CSc2ccccn2)c(Cl)c1	Granule exo inh 80.7 | Exocytosis CP01 inactive
COc1ccccc1C(=O)NCC1(c2ccccc2)CCCC1	Granule exo inh 80.5 | Exocytosis CP01 inactive
COc1ccc(OC)c(CCNC(=O)Cn2ccc3cc(S(=O)(=O)N4CCCC4)ccc32)c1	none
CC[C@@H]1Cc2[nH][nH]c(=O)c2[C@H](c2ccc(Cl)cc2)O1	none
Cn1c(O)c(C2=c3ccccc3=NC2=O)[nH]c1=S	none
CCN1C(=O)N[C@@H](c2cccc(C(F)(F)F)c2)[C@@H](C(=O)OC)[C@H]1C	Granule exo inh 101 | Exocytosis CP01 inactive
COc1cc2c(cc1OC)C(=O)C(c1ccc3c(c1)OCO3)CC2 (stereo unspecified)	none
CN(C)CCNc1nc2sc3c(c2c(=O)n1Cc1ccccc1)CCCCC3	Granule exo inh 57.4 | Exocytosis CP01 inactive
O=C(CNC(=O)C1COc2ccccc2O1)Nc1ccc(F)c(F)c1 (stereo unspecified)	none
Cc1ccc2nc3c(cc(C(=O)NCCc4ccccc4)c(=N)n3CCCN3CCOCC3)c(=O)n2c1	Granule exo inh 80.2 | Exocytosis CP01 inactive
CCN(CC)CCSc1nnc2c3ccccc3n(CCc3ccccc3)c2n1	Granule exo inh 60 | Exocytosis CP01 inactive
CC(=O)Nc1ccc(NC(=O)c2cc(=O)c3cc(C)cc(C)c3o2)cc1	none
CCn1c(=O)c2cc(C(=O)NCCCOC)sc2c2ccccc21	none
Cc1ccc(C(c2nnnn2Cc2cccs2)N2CCN(Cc3ccc4c(c3)OCO4)CC2)cc1 (stereo unspecified)	Granule exo inh 60 | Exocytosis CP01 inactive
OCCCNCc1ccc(N(c2ccccc2)c2ccccc2)cc1	none
N#Cc1nc(-c2ccc(OCc3ccccc3)cc2)oc1NCCCn1ccnc1	Granule exo inh 80.8 | Exocytosis CP01 inactive
Cc1ccc(-c2nnn(CC(=O)N(Cc3ccco3)C(C(=O)NC3CCCC3)c3cccs3)n2)o1 (stereo unspecified)	Granule exo inh 65.9 | Exocytosis CP01 inactive
Cc1nn(C)c(Cl)c1/C=N/OC(=O)c1ccccc1	none
COc1ccc(CCNCc2ccccc2N2CCCC2)cc1	none
CCCn1c(C(O)c2cccc(OC)c2)nc2ccccc21 (stereo unspecified)	Granule exo inh 73 | Exocytosis CP01 inactive
COc1ccccc1NC(=O)C(C)N(C)Cc1ccc(Cl)s1 (stereo unspecified)	Granule exo inh 58.1 | Exocytosis CP01 inactive
NNC(=O)c1cc(S(=O)(=O)N2CCOCC2)c[nH]1	none
CCn1c(=O)c2cc(C(=O)NCCC(C)C)sc2c2ccccc21	Granule exo inh 71 | Exocytosis CP01 inactive
CN(C)CCC(=O)c1ccc2c(c1)OCO2	Granule exo inh 102.3 | Exocytosis CP01 102.5
CCOC(=O)c1sc(N2C(=O)C(O)=C(C(=O)c3ccc(C)o3)C2c2ccc(OC)c(OC)c2)nc1C (stereo unspecified)	none
CN1CCN(c2ccc(S(=O)(=O)N3CCOCC3)cc2)CC1	none
N#Cc1c(Nc2ccccc2Cl)s[nH]c1=O	Granule exo inh 78 | Exocytosis CP01 95
COCc1cc(C)nc(SCc2ccc(Cl)cc2)c1C#N	Granule exo inh 69.2 | Exocytosis CP01 inactive
COc1ccc(S[C@]2(C(=O)N(C)C)CC(=O)N(S(=O)(=O)c3ccc(F)cc3)[C@@H]2c2ccc(OC)cc2)cc1	none (no result: ABCB6 inh 2, PG9 Ab binder, Granule exo inh)
CC(C)[C@H](NC(=O)c1ccccc1)C(=O)OCC(=O)N1CCc2ccccc2C1	Granule exo inh 68.3 | Exocytosis CP01 inactive
Fc1cccc(Cc2c(-c3ccco3)nc3c4ccccc4ccn23)c1	Granule exo inh 86.9 | Exocytosis CP01 inactive
CC(=O)Oc1cccc(NC(=O)c2cccc(C(=O)Nc3cccc(OC(C)=O)c3)c2)c1	Granule exo inh 63.8 | Exocytosis CP01 inactive
COc1cccc(CNCc2ccco2)c1O	none
Cc1ccc(C(C)C)c(OCCNCCc2ccccc2)c1	Granule exo inh 64 | Exocytosis CP01 inactive
CCCCC1=CC2=C(c3ccco3)C(=O)C(C)(OC(=O)c3ccc(OC)cc3)C(=O)C2=CN1Cc1ccco1 (stereo unspecified)	none (no result: rCAG RNA binder, PG9 Ab binder)
COC(=O)c1c(NC(=O)CSc2nnc(CNc3ccc(Cl)cc3)o2)sc(C)c1C	Granule exo inh 91.7 | Exocytosis CP01 inactive
CCNCC(=O)N1c2ccccc2CCc2ccc(NC(=O)OCC)cc21	Granule exo inh 57 (no result: rCAG RNA binder, PG9 Ab binder) | Exocytosis CP01 inactive
COc1ccc(NC(=O)c2c(C)nn(Cc3ccccc3)c2C)cc1S(=O)(=O)N(C)C	Granule exo inh 71 | Exocytosis CP01 inactive
COc1ccc(CCN(C)C(=O)C(CCSC)NC(=O)c2ccco2)cc1OC (stereo unspecified)	none
O=C(NC1CC1)c1cccc(Nc2ccc(-c3ccc4c(c3)OCCO4)nn2)c1	Granule exo inh 71.0 | Exocytosis CP01 inactive
CCN(CC)CCCNC(=S)N1CCN(c2nc(-c3ccccc3)cs2)CC1	Granule exo inh 83.2 | Exocytosis CP01 inactive
COc1ccc(C2/C(=C(/O)c3ccc(C)cc3)C(=O)C(=O)N2CCCN2CCOCC2)cc1 (stereo unspecified)	none
COc1ccc(CCNC(=O)c2cc3c(=O)n4ccccc4nc3n(CCCN3CCOCC3)c2=N)cc1	none
O=C(CN1C(=O)c2ccccc2C1=O)N1CCCCC1	none
Cc1cc2cc(C#N)c(SCC(=O)Nc3nonc3C)nc2cc1C	none
CCOc1ccc2c(c1)nc(SCC(=O)c1ccc(Br)s1)n2C	Granule exo inh 103.2 | Exocytosis CP01 inactive
C=CCN1C(=O)C(CC(=O)Nc2ccc(OCCC)cc2)N(CCCN2CCN(Cc3ccccc3)CC2)C1=S (stereo unspecified)	Granule exo inh 58.4 | Exocytosis CP01 inactive
COC(=O)C1CCN(CCCOc2ccc(CN3CCN(c4ccc([N+](=O)[O-])cc4)CC3)cc2)CC1	Granule exo inh 83.7 | Exocytosis CP01 inactive
O=C(O)c1cccc(NC(=S)NC(NC(=O)c2ccccc2[N+](=O)[O-])C(Cl)(Cl)Cl)c1 (stereo unspecified)	none
CCN1C(=O)/C(=C2/Sc3ccccc3N2CC)S/C1=N\c1ncn[nH]1	none
O=c1c2cc(F)ccc2sn1-c1ccccc1Cl	Granule exo inh 64 | Exocytosis CP01 103
COc1cccc(N2CCc3c(C)nc4ccc(Cl)cc4c32)c1	Granule exo inh 81.5 | Exocytosis CP01 inactive
